Measurements: PubChem BioAssay AID1159580 (chemical genetic matrix, 2015)
Where “and” joins values, the source holds several entries; their conditions need not be identical. Equal values may be shown once. In all, about 5,500 compounds went through this assay and about 2,000 (36%) were called active. Another 18% or so got no clear call; they are omitted. Cut-off read from the data, not from the text of the source: active = normalized growth mostly below about 0.91 (no sharp cut-off); inconclusive = no clear call, values can overlap the other calls; inactive = mostly above about 0.92. Some of the results follow.

Test: chemical genetic growth profiling, strain panel (AID 1159580);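 note: tested at 20 µM; growth read once vehicle control cultures reached saturation at 30 °C; 1 = growth at the plate median or of vehicle wells; lower values mean less growth of the strain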
Conditions: S. cerevisiae deletion strains, growth OD

Measured: normalized growth

Cc1ccc(/C(=C\CN2CCCC2)c2ccccn2)cc1
inactive: locus YAL013W, strain DEP1, hits give low values 1.01 | locus YAL021C, strain ccr4, hits give low values 0.99 | locus YAL026C, strain drs2, hits give low values 0.992 | locus YAL030W, strain snc1, hits give low values 1.03 | locus YAL040C, strain CLN3, hits give low values 1.02 | locus YBL061C, strain skt5, hits give low values 1.02 | locus YBR009C, strain hhf1, hits give low values 0.971 | locus YBR021W, strain FUR4, hits give low values 1 | locus YBR023C, strain chs3, hits give low values 1.01 | locus YBR171W, strain sec66, hits give low values 1.02 | locus YBR229C, strain ROT2, hits give low values 1.01 | locus YBR231C, strain swc5, hits give low values 1.04 | locus YBR279W, strain paf1, hits give low values 0.991 | locus YCL011C, strain gbp2, hits give low values 0.99 | locus YCL016C, strain dcc1, hits give low values 0.975 | locus YCL029C, strain bik1, hits give low values 1 | locus YCL061C, strain MRC1 (second series), hits give low values 0.99 | locus YCL061C, strain MRC1, hits give low values 1.02 | locus YCL069W, strain vba3, hits give low values 1.01 | locus YCR088W, strain abp1, hits give low values 1.02 | locus YDL005C, strain med2, hits give low values 1.01 | locus YDL035C, strain GPR1, hits give low values 1.02 | locus YDL040C, strain nat1, hits give low values 1.01 | locus YDL074C, strain BRE1, hits give low values 1.01 | locus YDL101C, strain DUN1, hits give low values 1.01 | locus YDL134C, strain PPH21, hits give low values 1.01 | locus YDL185W, strain tfp1, hits give low values 1.01 | locus YDL192W, strain arf1, hits give low values 1 | locus YDR001C, strain nth1, hits give low values 1 | locus YDR069C, strain doa4, hits give low values 1.02 | locus YDR101C, strain arx1, hits give low values 0.997 | locus YDR137W, strain rgp1, hits give low values 0.993 | locus YDR150W, strain NUM1, hits give low values 1.02 | locus YDR159W, strain sac3, hits give low values 0.933 | locus YDR162C, strain NBP2, hits give low values 1.01 | locus YDR195W, strain ref2 0.993 | locus YDR297W, strain sur2, hits give low values 1.02 | locus YDR318W, strain mcm21, hits give low values 0.995 | locus YDR334W, strain swr1, hits give low values 0.991 | locus YDR335W, strain msn5, hits give low values 1.01 | locus YDR363W, strain ESC2, hits give low values 0.965 | locus YDR388W, hits give low values 0.998 | locus YDR392W, strain spt3, hits give low values 0.927 | locus YDR502C, strain sam2, hits give low values 0.995 | locus YEL003W, strain gim4, hits give low values 1.04 | locus YEL037C, strain rad23, hits give low values 1.01 | locus YEL061C, strain CIN8 (second series), hits give low values 1.01 | locus YEL061C, strain CIN8, hits give low values 1.01 | locus YER002W, strain NOP16, hits give low values 1 | locus YER015W, strain faa2, hits give low values 1.01 | locus YER016W, strain bim1, hits give low values 0.995 | locus YER110C, hits give low values 0.995 | locus YER111C, strain swi4, hits give low values 1 | locus YER155C, strain BEM2 (second series), hits give low values 1.05 | locus YER155C, strain BEM2, hits give low values 1 | locus YER167W, strain BCK2, hits give low values 1.01 | locus YFR010W, strain ubp6, hits give low values 1.01 | locus YGL078C, strain dbp3, hits give low values 0.993 | locus YGL086W, strain mad1, hits give low values 0.996 | locus YGL167C, strain pmr1, hits give low values 1.01 | locus YGL173C, strain kem1, hits give low values 1.04 | locus YGL227W, strain vid30, hits give low values 1.01 | locus YGL240W, strain doc1, hits give low values 1.03 | locus YGL248W, strain PDE1, hits give low values 1 | locus YGL253W, strain hxk2, hits give low values 0.98 | locus YGR078C, strain PAC10, hits give low values 1.01 and 0.984 | locus YGR135W, strain pre9, hits give low values 0.997 | locus YGR229C, strain SMI1, hits give low values 1.01 and 0.973 | locus YGR252W, strain gcn5, hits give low values 0.98 | locus YHR013C, strain ard1, hits give low values 0.999 | locus YHR027C, strain rpn1, hits give low values 1.01 | locus YHR030C, strain SLT2, hits give low values 1.02 and 0.995 | locus YHR079C, strain IRE1 (second series), hits give low values 0.998 | locus YHR079C, strain IRE1, hits give low values 1.02 | locus YHR094C, strain hxt1, hits give low values 0.999 | locus YHR129C, strain ARP1, hits give low values 1.01 | locus YHR142W, strain chs7, hits give low values 1.01 | locus YHR200W, strain rpn10, hits give low values 1 | locus YIL066C, strain RNR3, hits give low values 1.02 | locus YIL073C, strain SPO22, hits give low values 1.01 | locus YIL125W, strain kgd1, hits give low values 1 | locus YIR030C, strain dcg1, hits give low values 0.995 | locus YJL092W, strain hpr5, hits give low values 1.02 | locus YJL095W, strain BCK1 (second series), hits give low values 1.03 | locus YJL095W, strain BCK1, hits give low values 0.997 and 1.01 | locus YJL115W, strain asf1, hits give low values 1 | locus YJL129C, strain trk1, hits give low values 1.03 | locus YJL134W, strain LCB3, hits give low values 1.01 | locus YJL154C, strain vps35, hits give low values 1.01 | locus YJL164C, strain tpk1, hits give low values 0.979 | locus YJL166W, strain qcr8, hits give low values 1.04 | locus YJL168C, strain set2, hits give low values 1 | locus YJL187C, strain SWE1 (second series), hits give low values 1.02 | locus YJL187C, strain SWE1, hits give low values 1.02 | locus YJR043C, strain POL32, hits give low values 0.991 | locus YJR066W, strain TOR1, hits give low values 0.955
